Source: PubChem BioAssay
D1 agonist = agonists of human D1 dopamine receptor. P21728. AID 504660. activation, % at 2 µM. hit rate 1% among 360,000. HEK293 T-REx D1 cells, calcium flux, agonist mode; also: 0% is about no effect
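Inducible HEK293 T-REx D1 cells, force-coupled to calcium signalling, were plated at 4000 cells/well with tetracycline and held overnight at 30 C. After no-wash calcium dye loading, compound-evoked calcium rise over 180 s flagged agonists.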
TRHR ag = activates the human TRH receptor; hit rate 0.18% among 360,000; AID 493084; TRHR cells, calcium flux fluo-8, FDSS agonist mode; activation, % at 2 µM; also: 0% is about no effect
Target sequence (P34981 whole entry, looked up): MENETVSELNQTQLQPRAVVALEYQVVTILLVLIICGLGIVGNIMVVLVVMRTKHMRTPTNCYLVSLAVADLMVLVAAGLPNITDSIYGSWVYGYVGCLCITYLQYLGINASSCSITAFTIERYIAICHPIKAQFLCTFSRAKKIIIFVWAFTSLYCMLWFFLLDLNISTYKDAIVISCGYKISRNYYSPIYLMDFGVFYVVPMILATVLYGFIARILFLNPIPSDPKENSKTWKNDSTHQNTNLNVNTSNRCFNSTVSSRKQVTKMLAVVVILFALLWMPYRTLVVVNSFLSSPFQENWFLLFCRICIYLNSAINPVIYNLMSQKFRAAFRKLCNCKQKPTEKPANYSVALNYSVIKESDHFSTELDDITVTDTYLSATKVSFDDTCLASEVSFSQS
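TRHR-expressing cells loaded with fluo-8 calcium dye; 23 nL library compound pin-transferred, kinetic FDSS fluorescence (Ex 480/Em 530) recorded about 180 s for agonist-induced calcium release, before a 10 nM TRH EC20 addition for potentiator mode.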
D1 potentiator = potentiators of human D1 dopamine receptor; potentiation, % at 10 µM; hit rate 0.036% among 360,000; AID 504651; HEK293 TREx D1 cells, calcium flux, dopamine EC20 potentiation; P21728; in the data active = potentiation above about 30%; also: 0% is about no effect
D1 antagonist = antagonists of human D1 dopamine receptor; hit rate 3.2% among 360,000; HEK293 TREx D1 cells, calcium flux, dopamine EC80; hits give low values; AID 504652; activity change, negative = inhibition, % at 10 µM; P21728; in the data active = activity change below about -30%; also: % is scaled to controls: 0 for no effect and ±100 for the full control effect
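HEK293 T-REx cells expressing inducible, force-coupled D1 receptor; no-wash Ca dye, 30–90 min RT. Cmpd → 180 s read at 1 Hz → EC80 DA → 180 s read.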
TRHR PAM = allosteric enhancers of human TRH receptor. P34981. TRHR cells, fluo-8 calcium fluorescence, EC20 TRH enhancement. enhancement, % at 2 µM. hit rate 0.66% among 360,000. AID 493056; in the data active = enhancement above about 30%; also: 0% is about no effect
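TRHR-expressing cells loaded with fluo-8 calcium dye were read kinetically (ex 480/em 530) during compound addition, then stimulated with an EC20 of TRH (10 nM final). Enhancement of the Gq-mediated intracellular calcium response was scored.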
* hit, by the source's call; . = not tested or not shown. In the library only some 4.7% were active in any assay of this set; here they are far more common. Rule as the data show it, unless noted: active = activation above about 30%; inactive = the rest.

SMILES	D1 agonist	TRHR ag	D1 potentiator	D1 antagonist	TRHR PAM
[O-][n+]1onc2c1CCC1N(O)CCC21O (configuration not stated)	0	0	0	-30*	-3
COC(=O)C1=C(c2cccc3c2S(=O)(=O)c2ccccc2-3)C[C@@H]2CC[C@H]1N2C(=O)N1CCc2cc(OC)c(OC)cc2C1	4	0	-3	-48*	2
COC(=O)C1C=C2c3cccc4[nH]cc(c34)CC2N(C)C1 (configuration not stated)	9	1	-8	-1	-2
O=C(N/N=C/c1c(O)n(CCc2ccc(F)cc2)c(=O)[nH]c1=O)c1ccncc1	1	0	4	24	4
COc1ccc(OC)c(NC(=O)Cn2cc(C(=O)c3ccccc3F)c3ccccc32)c1	3	0	-4	-33*	3
N#CC1=C(N)Oc2c(c(=O)sc3ccccc23)C1c1cccnc1 (configuration not stated)	1	-1	-2	-4	35*
CN1C(=O)C(=Cc2ccc(OCC(=O)Nc3ccccc3)cc2)C(=O)N(C)C1=O	4	0	-1	-34*	-1
Nc1c(C(=O)Nc2ccc(Cl)c(C(F)(F)F)c2)sc2nc3c(cc12)N1CCC3CC1	-1	1	-2	-2	2
COC(=O)C1=C(c2cccc(C#N)c2)C[C@@H]2CC[C@H]1N2C(=O)N1CCCCC1	1	0	-2	-37*	0
COc1ccccc1N1CCN(CCc2ccccc2)CC1	3	0	-7	-47*	5
CC(C)C[C@H](NC(=O)[C@@H]1CCCN1C(=O)[C@@H](N)Cc1ccc(O)cc1)C(=O)NCC(N)=O	1	1	7	-37*	-3
C=CCN1C(=O)/C(=C/c2ccc(N3CCOCC3)o2)C(=O)NC1=S	119*	-1	-2	-1	-4
COC(=O)C1=C(c2ccc(OC)c(OC)c2)C[C@@H]2CC[C@H]1N2C(=O)NC1CC1	1	0	1	.	-1
Cc1nc2ccccc2c(=O)n1-c1cccc(C(F)(F)F)c1	2	-1	-5	2	1
CC(C)(C)c1ccc(O)c(N=Cc2c(O)ccc3ccccc23)c1	258*	63*	-6	-13	1
Cc1cc(N2CCCC2)ccc1C=C(C#N)C#N	32*	10	1	-33*	27
CC(=O)c1cn(Cc2ccccc2C#N)c2ccccc12	15	-2	-5	-34*	-4
Cc1ccc(S(=O)(=O)Nc2cc(C(=O)N3CCC4(CC3)OCCO4)ccc2N2CCCCC2)cc1	3	0	-7	1	-6
O=C(Nc1ccc(Br)cc1C(=O)c1ccccc1Cl)c1ccc(Br)cc1	4	1	0	3	-2
Cc1cccc(Cn2cccc(C(=O)Nc3nnc(C)s3)c2=O)c1	-1	0	0	.	-2
Fc1ccc(CNCCc2ccccc2F)cc1	4	1	3	-11	-1
CN(C)C1(CNC(=O)c2ccc(NS(=O)(=O)c3ccc(Cl)c(Cl)c3)cc2)CCCCC1	2	0	-6	22	-4
O=C1NC(=O)N(c2ccccc2F)C(=O)/C1=C/c1ccc(Sc2nc3ccccc3[nH]2)o1	116*	41*	5	-10	5
CCOC(=O)c1ccc(NC(=O)c2c(O)[nH]c(=O)[nH]c2=O)cc1	241*	73*	-5	-8	13
CN[C@@H]1C[C@@H](c2ccc(Cl)c(Cl)c2)c2ccccc21	28	5	-2	-51*	-1
Clc1ccccc1CN1CCN(c2cccc3[nH]ccc23)CC1	0	0	-3	-48*	1
Cc1ccc(Cn2cccc(C(=O)Nc3cc(C)on3)c2=O)cc1	7	0	-3	.	-3
c1cnc2c(c1)ncn2C1CCNCC1	0	1	-1	12	-5
CCOP(=O)(OCC)C(NS(=O)(=O)c1ccccc1)C(Cl)(Cl)Cl (configuration not stated)	1	-1	-1	-33*	4
